Assay outcomes from PubChem BioAssay.
Compounds with a hit are over-represented: about 4.2% of the library has one in this group of screens.
Mtb bLac sens: beta-lactam sensitization of Mtb H37Rv; M. tuberculosis H37Rv growth with meropenem, percent inhibition; inhibition, % at 25 µM; hit rate 0.27% among 330,000; call rule not given here;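 note: growth measured after seven days incubation then overnight dye step; 0% = bacteria only wells and 100% = bacteria with antibiotic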
FBA Mtb inh: inhibits M. tuberculosis FBA enzyme | purified M. tuberculosis FBA, fluorescence read-out | inhibition, % at 1 µM | P9WQA3 | hit rate 2.3% among 360,000;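 note: 0% = vehicle and 100% = reference inhibitor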
GDH-TPI counter-1: counter-screen for M. tuberculosis FBA inhibitors: GDH-TPI coupled enzymes; GDH-TPI coupled enzyme counterscreen, NADH absorbance; inhibition, % at 4.8 µM; hit rate 1.2% among 360,000; in the data active = inhibition above about 30%;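 note: 0% = DMSO wells and 100% = wells lacking the enzyme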
RecA splice inh: Mtb RecA intein splicing inhibition. inhibition, % (test concentration not listed). P9WHJ3. cell-free RecA intein splicing, fluorescence. hit rate 0.75% among 290,000; in the data active = inhibition above about 30%;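 note: 0% = vehicle wells and 100% = reference inhibitor control wells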
Target sequence (P9WHJ3 whole entry, looked up, canonical isoform): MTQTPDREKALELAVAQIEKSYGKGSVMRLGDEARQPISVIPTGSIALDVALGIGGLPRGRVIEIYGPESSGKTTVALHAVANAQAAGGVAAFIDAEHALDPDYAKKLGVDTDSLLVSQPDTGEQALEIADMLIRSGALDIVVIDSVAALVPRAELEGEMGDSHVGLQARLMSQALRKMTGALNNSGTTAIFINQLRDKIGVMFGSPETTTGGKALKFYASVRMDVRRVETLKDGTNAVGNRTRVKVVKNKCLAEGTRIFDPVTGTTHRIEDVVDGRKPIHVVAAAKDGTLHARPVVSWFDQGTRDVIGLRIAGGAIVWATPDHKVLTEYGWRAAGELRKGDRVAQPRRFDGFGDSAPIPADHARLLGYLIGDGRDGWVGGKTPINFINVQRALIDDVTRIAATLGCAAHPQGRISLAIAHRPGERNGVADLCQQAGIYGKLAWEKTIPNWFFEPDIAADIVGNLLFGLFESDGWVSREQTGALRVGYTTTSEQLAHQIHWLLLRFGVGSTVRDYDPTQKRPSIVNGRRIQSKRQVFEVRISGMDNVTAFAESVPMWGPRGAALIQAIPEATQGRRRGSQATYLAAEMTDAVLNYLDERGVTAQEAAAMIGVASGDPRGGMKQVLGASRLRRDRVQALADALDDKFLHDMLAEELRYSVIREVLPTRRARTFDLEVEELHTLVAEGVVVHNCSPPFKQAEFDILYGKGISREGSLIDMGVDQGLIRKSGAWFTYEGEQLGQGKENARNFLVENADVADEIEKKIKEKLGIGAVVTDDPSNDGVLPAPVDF
CCHFV vOTU inh: blocks the CCHF virus ovarian tumor domain protease. CCHFV vOTU protease, Pep-AMC fluorescence. inhibition, % at 11.5 µM. hit rate 0.55% among 370,000; in the data active = inhibition above about 30%; note: 0% = vehicle wells with enzyme and 100% = no enzyme wells
Mtb FBA confirm: Mtb FBA inhibition, confirmed. purified M. tuberculosis FBA, fluorescence read-out. inhibition, % at 1 µM. AID 651616. shares compounds with FBA Mtb inh. hit rate 78% among 5,600;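 note: 0% = vehicle wells and 100% = reference inhibitor wells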
GDH-TPI counter-2: GDH-TPI inhibition counter-screen for FBA inhibitors. shares compounds with FBA Mtb inh. GDH-TPI coupled enzyme counterscreen, fluorescence. inhibition, % at 1 µM. hit rate 81% among 5,600. AID 652141; in the data active = inhibition above about 10%
GDH-TPI DR: GDH-TPI dose response counter-screen for Mtb FBA | IC50, µM | hit rate 79% among 170 | shares compounds with FBA Mtb inh | GDH-TPI coupled enzyme assay, fluorescence, artifact counterscreen; call rule not given here
An asterisk follows results filed as active; i = inactive; ? = inconclusive; / = no result shown; + = active, no number. Cut-off read from the data, not from the text of the source, unless noted: active = inhibition above about 27%; inactive = the rest.

SMILES | Mtb bLac sens | FBA Mtb inh | GDH-TPI counter-1 | RecA splice inh | CCHFV vOTU inh | Mtb FBA confirm | GDH-TPI counter-2 | others
CC(SCc1nc2sc3c(c2c(=O)[nH]1)CCCC3)C(=O)Nc1ccccn1 (stereo unspecified) | 0 | 37* | 6 | 4 | -10 | 127* | 92*
COCC#Cc1ccc(CC[C@H]2O[C@H]3CC[C@@H](CO)O[C@H]3C[C@H]2n2cc(C(C)(C)O)nn2)cc1 | / | / | / | / | 9 | / | /
Cc1ccc(C2C3=C(CC(C)(C)CC3=O)Nc3n[nH]c(C)c32)cc1 (stereo unspecified) | -10 | 28* | 21 | 3 | -21 | 109* | 94*
CC1(C(=O)NCC2CC2)Cc2c(-c3ccc4c(c3)OCO4)ccnc2O1 (stereo unspecified) | / | 88* | 11 | / | 14 | 76* | 51*
Nc1nc2c(c3c1c(=O)oc1ccccc13)CCCCC2 | 3 | 38* | 2 | -6 | -21 | -11 | -14
C[C@@H]1CCN(C2CC2)S(=O)(=O)c2c(cccc2N2CC[C@@H](O)C2)O1 | / | / | / | / | -8 | / | /
CCCCc1cc(=O)oc2cc(C)cc(OC(C)C(=O)NCc3ccccn3)c12 (stereo unspecified) | 3 | 63* | 10 | -2 | 1 | 153* | 122*
CCCCCCCCNS(=O)(=O)CC1NCc2ccccc21 (stereo unspecified) | / | / | / | / | 17 | / | /
CCOc1ccc(-n2c(SCC(=O)Nc3ccc(S(=O)(=O)Nc4nccs4)cc3)nnc2-c2ccccc2)cc1 | / | / | / | / | 12 | / | /
Cn1nc(C(=O)OCc2ccccc2F)c2ccccc2c1=O | 3 | 1 | -4 | 6 | 8 | / | /
COc1ccc(CN2C(=O)C(CC(=O)NCCCN(C)C)CC(C(=O)N3CCOCC3)=C2C)cc1 (stereo unspecified) | / | 7 | / | / | 0 | / | /
COc1cccc(CNS(=O)(=O)c2cc3c(cc2Br)CC(C)N3C(C)=O)c1 (stereo unspecified) | / | / | / | / | -2 | / | /
CCOc1ccc(N(CC)S(=O)(=O)c2ccc3c(c2)oc(=O)n3C)cc1 | -2 | 0 | 3 | 0 | -1 | / | /
O=C(NCc1ccccc1)[C@@H]1CCCN1C(=O)[C@H]1CCCN1C(=O)c1cccc(F)c1 | / | / | / | / | 5 | / | /
CC(Sc1nc2ccccc2c(=O)n1CC1CCCO1)C(=O)N(C)c1ccccc1 (stereo unspecified) | -1 | -1 | 3 | / | 6 | / | /
Cc1cc(=O)oc2c(C)c(OCC(=O)N3CCN(Cc4ccccc4)CC3)ccc12 | -6 | 27* | 15 | 1 | 4 | 147* | 100*
CCn1c2ccccc2c2cc(/C=N/n3cnnc3)ccc21 | 11 | 32* | 46* | -8 | -56 | 59* | 48*
CCCn1c(NC(=O)c2ccccc2)nc2ccccc21 | 5 | 1 | 4 | 11 | 8 | / | /
C=C(C)COc1cc2oc(=O)c(CC(=O)N3C[C@H]4C[C@@H](C3)c3cccc(=O)n3C4)c(C)c2cc1Cl | -4 | 68* | 23 | -14 | -66 | 2 | -3
O=C(CSc1ccc(Cl)cc1)Nc1cccc(-c2nc3ccccc3[nH]2)c1 | 1 | 35* | 17 | -5 | 9 | + | +
C(=C\c1nccc2c1[nH]c1ccccc12)/c1ccccc1 | 100 | 91* | 7 | 7 | -29 | 11 | 0 | GDH-TPI DR=1.1*
CCCc1cc(=O)oc2c(C)c(OCC(=O)N3CCC[C@@H]3C(=O)O)ccc12 | 3 | 43* | 19 | 18 | 6 | 55* | 45*
COc1ccc2c(c1)CCc1cnc(N)nc1-2 | 90 | 106* | 30 | 0 | -74 | -3 | -2
CC(Oc1ccc2ccc(=O)oc2c1)C(=O)N1CCOCC1 (stereo unspecified) | -12 | 42* | 0 | 0 | -35 | 155* | 122*
O=C(NCc1ccc2c(c1)OCO2)c1ccc(N2CCCCCC2)c([N+](=O)[O-])c1 | -2 | -5 | 3 | -5 | 1 | / | /
SMILES | Mtb bLac sens | FBA Mtb inh | GDH-TPI counter-1 | RecA splice inh | CCHFV vOTU inh | Mtb FBA confirm | GDH-TPI counter-2 | others
Cc1ccc2nc3c(cc(C(N)=S)c(=N)n3CCCOC(C)C)c(=O)n2c1 | ? | 48* | 4 | i | -110 | 84* | 66*
CC1=NN(c2ccc(Cl)cc2)C(=O)C1C(c1ccccc1O)c1c(C)[nH]n(-c2ccc(Cl)cc2)c1=O (stereo unspecified) | 21 | 3 | 14 | 26 | / | / | /
CCN(CC)C(=O)[C@H]1C[C@H](CC(=O)NCCc2ccccn2)C(=O)N2CCc3c([nH]c4cc(-c5ccco5)ccc34)[C@]12C | / | 40* | 9 | / | -33 | 52* | 44*
O=C(O)c1cc2nccc(-c3ccco3)n2n1 | 5 | 32* | 36* | -40 | -20 | 122* | 98*
O=C(CSc1nc2ccccc2o1)NN=C/C=C\c1ccccc1[N+](=O)[O-] | / | / | / | / | 3 | / | /
CC1CCCN(S(=O)(=O)c2cccc(-c3cn4cccnc4n3)c2)C1 (stereo unspecified) | -2 | 75* | 9 | -3 | -3 | 122* | 139*
CCOc1ccc2[nH]c3c(NCCO)ncnc3c2c1 | 1 | 78* | 1 | 0 | -76 | 45* | 43*
O=C(COc1ccc2c3c(c(=O)oc2c1)CCC3)NCCN1CCOCC1 | 4 | 10 | 3 | -2 | 8 | / | /
COC(=O)[C@H](C(C)C)N1CCc2nnn(CC3CCCCC3)c2-c2cc(F)ccc2S1(=O)=O | / | / | / | / | 22 | / | /
Cc1cccc(N2CCN(S(=O)(=O)c3c(C)noc3/C=C/N(C)C)CC2)c1C | 1 | 1 | 9 | 0 | 17 | / | /
Cc1ccc(C)c(NC(=O)Nn2cnnc2)c1 | -3 | 6 | 6 | 0 | 14 | / | /
CC(Oc1ccc2c3c(c(=O)oc2c1)CCC3)C(=O)NCc1cccnc1 (stereo unspecified) | 6 | 12 | 16 | 1 | 16 | / | /
CSc1scc2c1-c1nc(SCC(=O)C(C)(C)C)ncc1CC2 | -1 | 30* | -5 | / | -13 | 67* | 48*
Nc1nc2ccc(S(=O)(=O)c3ccc4nc(N)sc4c3)cc2s1 | -1 | 28* | 8 | 0 | -3 | 72* | 49*
CN1C(=O)c2ccccc2N(C)C1c1ccc2c(c1)OCO2 (stereo unspecified) | -1 | 101* | -5 | / | -85 | 63* | 39*
Nc1nccnc1C(=O)OCc1nc2sc3c(c2c(=O)[nH]1)CCCC3 | -2 | 40* | 9 | -1 | -6 | + | +
CCOC(=O)c1cnn(-c2ncnc3c2cnn3Cc2ccccc2)c1N | 1 | / | / | 1 | / | / | /
Cc1ccc(C2NC(=O)c3ccccc3N2)c(C)c1 (stereo unspecified) | / | 62* | 6 | / | -63 | 80* | 61*
